The text below walks through data of PubChem BioAssay (EPA / NIEHS).

Structures are written as SMILES. Records with an inconclusive call do not appear. Activity calls are given as the source filed them. How the source made its calls: active means hit-call score of the fitted dose curve at least 0.9, where 1 is the maximum; inconclusive means response in the unintended direction; inactive means score below 0.9.

This experiment has as its target Sodium channel protein type 1 subunit alpha (Rattus norvegicus) (UniProt P04774). Description: NVS_IC_rNaCh_site2: NovaScreen (NVS) Ion Channel Assay for rat Sodium Channel, Site 2 (NaCh) (AID 2283322). On the procedure: NVS_IC_rNaCh_site2 is a biochemical, single-readout assay that uses extracted gene-proteins from Rat forebrain membranes in a tissue-based cell-free assay. Measurements were taken 1 hour after chemical dosing in a 48-well plate.NVS_IC_rNaCh_site2 is one of one assay component(s) measured or calculated from the NVS_IC_rNaCh_site2 assay. It is designed to make measurements of radioligand binding, a form of binding reporter, as detected with scintillation counting signals by Filter-based radiodetection technology.Data from the assay component NVS_IC_rNaCh_site2 was analyzed into 1 assay endpoint. This assay endpoint, NVS_IC_rNaCh_site2, was analyzed in the positive analysis fitting direction relative to DMSO as the negative control and baseline of activity. Using a type of binding reporter, loss-of-signal activity can be used to understand changes in the binding as they relate to the gene Scn1a. Furthermore, this assay endpoint can be referred to as a primary readout, because the performed assay has only produced 1 assay endpoint. To generalize the intended target to other relatable targets, this assay endpoint is annotated to the ion channel intended target family, where the subfamily is sodium channel.
Binding assays used specific radioligands (tritiated, iodinated) with non-radioactive competitive displacement ligands in agonist or antagonist protocols (as indicated) and various reference compounds and inhibitors to titrate specific binding to receptors and transporters. Most enzyme assays (CYPs, kinases, phosphatases, proteases, HDACs) used recombinant protein and specific substrates (fluorescence mostly, some colorimetric and radioactive) and inhibitors, followed by a biochemical separation of substrate and product. All assays for the biochemical HTS were initially run in duplicate at a single concentration (10 uM for CYP450 assays and 25 uM for all others). […] Each assay was run with positive and negative controls, and concurrent controls on every plate. The follow-up (secondary) screen tested active chemical-pairs in concentration series, as well as a few additional assays not tested in the primary screen, some selected negative inactives, and several cases re-run in the concentration series for confirmatory purposes.
As to `CCN(Cc1cccnc1)C(=O)c1cccc(Cl)c1[C@]1(C)C(=O)N(Cc2ccc(OC)cc2OC)c2ccc(Cl)cc21`, the AC50 is 17.5 µM (active).
In the case of `CC[C@H](NC(=O)c1cc(F)ccc1NS(=O)(=O)c1cccc2cccnc12)c1ccccc1`, the call was inactive.
With `Cc1cc(F)ccc1-c1cc(N2CC[C@@H](O)[C@H]2CO)ncc1N(C)C(=O)C(C)(C)c1cc(C(F)(F)F)cc(C(F)(F)F)c1`, the AC50 was 5.99 µM (active).
Regarding `COc1cccc([C@H](O)C2CCN(CCc3ccc(F)cc3)CC2)c1OC`, the AC50 is 3.64 µM (active).
`NC(=O)c1nc(-c2cccc(-c3cc(F)ccc3OCC(F)(F)C(F)(F)F)c2)n[nH]1`: the AC50 is 0.574 µM (active).
In the case of `COc1ccc2cc(S(=O)(=O)N[C@H](CC(=O)N[C@H](Cc3ccc(CN4[C@H](C)CCC[C@@H]4C)cc3)C(=O)N(C)C(C)C)c3ccc4c(c3)OCO4)ccc2c1`, the AC50 is 5.03 µM (active).
On to `NCc1cccc(C2CCN(C(=O)c3ccc(C#Cc4ccccc4F)o3)CC2)c1`, for which the AC50 is 2.68 µM (active).
In the case of `CCCCCCCCN(C)CCCCCCCC`, the AC50 was 11.8 µM (active).
The same measure, in the same setting: to `c1ccc(C[n+]2cccc3ccccc32)cc1` belongs 10.7 µM (active).
Same read-out and setting: in the case of `CCOC(=O)O[C@H](C)OC(=O)c1ccc2c(c1)cc(C(=O)NC1CCN(C(C)C)CC1)n2Cc1cc(-c2ccc(Cl)s2)on1` it was 9.62 µM (active); in that of `O=C1c2ccccc2C(=O)N1CCc1noc(-c2ccc(CN3CCCCCC3)s2)n1`, 13.4 µM (active).
On the same count and under the same terms, in the case of `CCCCCCCCOC(=O)c1cc(O)c(O)c(O)c1` it was 17.7 µM (active).
In the case of `CC(O)CC(C)(C)O` (stereo not given), the outcome was inactive.
In the case of `CCCCCCCCCCCC[N+](C)(C)C`, the AC50 is 13 µM (active).
`CCN(CC)C(=O)c1cc(S(=O)(=O)Cc2ccccc2)c(N2CCC(c3ccccc3)CC2)cc1N(CC)CCN(C)C`: the AC50 is 0.419 µM (active).
On the same count and under the same terms, to `Clc1cc(Cl)c2c(c1)N=C1CCCCCN1C2` belongs 6.64 µM (active); to `Cc1occc1C(=O)Nc1ccc(C(=O)N2CCC(F)(F)/C(=C\C(=O)N3CCC(N4CCCCC4)CC3)c3ccccc32)cc1`, 4.89 µM (active); to `CN(C)C(=O)C1(N2CCCCC2)CCN(CC[C@@]2(c3ccc(Cl)c(Cl)c3)CN(C(=O)c3ccccc3)CCO2)CC1`, 0.822 µM (active).
Consider `COc1cc(C(=O)NC2CCN(C)CC2)ccc1Nc1ncc2c(n1)N(C1CCCC1)CC(F)(F)C(=O)N2C`, for which the AC50 was 2.03 µM (active).
Still for that read-out and setting: to `CN(C)c1ccc(C(=C2C=CC(=[N+](C)C)C=C2)c2ccc(N(C)C)cc2)cc1` belongs 0.263 µM (active).
